Screening data from PubChem.
Shiga inhibitor: inhibitors of Shiga toxin in Vero cells | Vero cells, Shiga toxin protein synthesis inhibition reporter | inhibition, % at 38.7 µM | 290,000 tested, 9.2% active; in the data active means inhibition mostly above about 28%, no sharp cut-off; inactive means mostly below about 43%
LmPK inhibitor: inhibitors of Leishmania mexicana pyruvate kinase | purified LmPK, Kinase-Glo ATP luminescence, 1 h | 290,000 tested, 0.37% active | Potency, µM (highest dose often 57.5 µM), actives largely listed as inhibitors | AID 1721 | Q27686
Target sequence (Q27686 whole entry, looked up): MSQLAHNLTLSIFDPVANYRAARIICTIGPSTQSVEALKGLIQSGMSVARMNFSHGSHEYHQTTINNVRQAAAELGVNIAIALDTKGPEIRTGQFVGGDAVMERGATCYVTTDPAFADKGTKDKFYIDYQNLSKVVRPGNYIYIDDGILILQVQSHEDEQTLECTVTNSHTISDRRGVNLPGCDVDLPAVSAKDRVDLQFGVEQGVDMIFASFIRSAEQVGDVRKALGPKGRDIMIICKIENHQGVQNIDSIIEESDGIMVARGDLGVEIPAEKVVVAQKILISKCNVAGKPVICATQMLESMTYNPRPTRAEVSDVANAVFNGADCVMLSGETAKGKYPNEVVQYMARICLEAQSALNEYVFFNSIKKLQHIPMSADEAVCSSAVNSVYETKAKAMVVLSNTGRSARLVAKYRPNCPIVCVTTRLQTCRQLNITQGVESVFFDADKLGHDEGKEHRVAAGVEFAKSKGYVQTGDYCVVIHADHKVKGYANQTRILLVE
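0.1 nM LmPK, 0.5 mM PEP, 0.1 mM ADP; 50 mM imidazole pH 7.2, 7 mM MgCl2, 50 mM KCl; 1 h RT. Kinase-Glo luminescence readout, normalized to no-enzyme (full inhibition) and uninhibited wells.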
TbPYK inhibitor: inhibitors of Trypanosoma brucei pyruvate kinase; TbPYK enzyme, Kinase-Glo Plus ATP luminescence, 45 min; Potency, µM (doses to about 76.8 µM), usual class: inhibitors; 410,000 tested, 0.12% active; further: nearly all actives have a fitted effect of over 50% in size
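Quantitative HTS: titrated library compounds versus trypanosomal pyruvate kinase in TEA buffer (pH 7.2) containing KCl, MgCl2, BSA and Tween-20. Reactions were initiated with ADP, 130 uM final. Kinase-Glo Plus luminescence was read after 45 min at RT.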
Sm TGR block: inhibitors of Schistosoma mansoni thioredoxin glutathione reductase. Q962Y6. AID 485364. 360,000 tested, 3% active. purified TGR, DTNB reduction, TNB absorbance 405 nm. Potency, µM (doses to about 114 µM), hits mostly inhibitors; further: nearly all actives have a fitted effect of over 60% in size
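First, TGR (20 nM dispensed) and NADPH were mixed with compound. Second, a 15 min room-temperature incubation followed. Third, further NADPH and then DTNB were added to start the reaction. Finally, TNB absorbance was monitored kinetically.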
Giardia FBPA inh: blocks Giardia fructose-bisphosphate aldolase activity. A8B2U2. purified Giardia FBPA. Potency, µM (doses to about 59.6 µM), actives largely listed as inhibitors. 290,000 tested, 0.71% active. AID 2451; further: nearly all actives have a fitted effect of over 55% in size
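Giardia FBPA (40 nM reagent) was preincubated 10 min at RT with compound (up to 57.5 uM final), then substrate plus GAPDH/TPI/NAD/arsenate coupling system with diaphorase/resazurin was added; resorufin fluorescence (525/598 nm) was read after 20 min.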
CHX counter: affects cycloheximide protein synthesis inhibition readout, counter-screen; cell reporter, cycloheximide protein synthesis inhibition counterscreen; 300,000 tested, 12% active; max response, %; AID 2314; in the data active means max response mostly above about 13%, no sharp cut-off; inactive means mostly below about 14%; further: read at 38.3 µM for the half of the compounds with a filed dose
Large screens that a line does not name were inactive. The entries come from a sample that favours hits as a whole. Unless noted, the call rests on the fitted dose curve; in most records, active means well fitted curve in the direction sought with a large enough effect; inconclusive means small, poorly fitted or top-dose-only effect, or another doubt; inactive means no such curve, though single readings can be large; an effect the other way counts as inactive or inconclusive.

CCOC(=O)CNC(=O)c1cc(-c2ccc3c(c2)OCCO3)oc1C	Shiga inhibitor 63.5, CHX counter 44.3
Clc1ccc(CN2CCN(/N=C/c3ccco3)CC2)cc1	CHX counter 19
Cc1cc(OCC(=O)Nc2ccc3oc(=O)ccc3c2)ccc1Cl	none
CCCCOc1cccc(/C=N/NC(=O)c2csc(C)c2C)c1	none
C/C(=N\NC(=O)c1csc(C)c1C)c1ccco1	Shiga inhibitor 62.3, LmPK inhibitor 14.1µM, CHX counter 37.2
CCCN(CC1CCCO1)C(=O)c1cc(COc2ccc(F)cc2F)on1 (stereo not drawn)	none
CC(=O)Cn1nnc(-c2ccc(C(F)(F)F)cc2)n1	Shiga inhibitor 60.6, CHX counter 26.9
COc1ccccc1[As](=O)(O)CC(O)COc1ccc(Cl)cc1Cl (stereo not drawn)	Sm TGR block 39.8µM (no result: TbPYK inhibitor)
O=C(NC(=S)Nc1ccccc1[N+](=O)[O-])c1ccccc1Cl	Shiga inhibitor 125.2, Sm TGR block inconclusive, Giardia FBPA inh inconclusive, CHX counter 47.8
COC(=O)C(C)n1cnc2c(cnn2-c2ccc(Cl)cc2)c1=O (stereo not drawn)	Shiga inhibitor 69.4, CHX counter 54.3
CN(C)S(=O)(=O)N1CCC(Oc2cccc(C(=O)NCCC3=CCCCC3)c2)CC1	Shiga inhibitor 62.6, CHX counter 24.5
O=C(NC(Cc1ccccc1)C(=O)NC(Cc1ccccc1)C(=O)O)c1ccccc1 (stereo not drawn)	Sm TGR block 28µM
O=S(=O)(c1ccccc1)N1CCN(S(=O)(=O)c2ccc3c(c2)OCCO3)CC1	none (no result: LmPK inhibitor, TbPYK inhibitor, Sm TGR block, Giardia FBPA inh)
COc1ccc(Cc2c3cc(OC)c(OC)cc3cc[n+]2C)cc1OC	TbPYK inhibitor inconclusive, Sm TGR block 12.6µM, Giardia FBPA inh inconclusive
CCOC(=O)N1CCN(/[N+]([O-])=N/Oc2ccc([N+](=O)[O-])cc2[N+](=O)[O-])CC1	none (no result: LmPK inhibitor, TbPYK inhibitor, Sm TGR block)
CNc1oc(-c2cccc3ccccc23)nc1C#N	none
Cc1ccccc1-c1cncnc1NCc1cccnc1	none (no result: Shiga inhibitor, LmPK inhibitor, TbPYK inhibitor, Sm TGR block, CHX counter)
Cc1ccc2nc(NC(=O)COC(=O)c3ccc(Br)o3)sc2c1	Shiga inhibitor 132.9, CHX counter 23.2
CC1(C)CC(=O)C2=C(C1)N(Cc1cccnc1)C(=O)C2(NC(=O)c1cccnc1)C(F)(F)F (stereo not drawn)	none
CCN(CC)c1ccc(/C=N/NC(=O)CCC(=O)NCc2ccccc2)c(O)c1	Giardia FBPA inh inconclusive
Cc1cc(Cl)c2oc(C(=O)N(CCO)Cc3ccccc3)c(C)c2c1	Shiga inhibitor 64, CHX counter 21
Cc1c(C(=O)N(CCO)Cc2ccccc2)oc2c(F)cccc12	Shiga inhibitor 32, CHX counter 35
Clc1cccc(/C=N/Nc2nc(Cl)nc3ccccc23)c1	Shiga inhibitor 122, CHX counter 48
Cc1cc(N/N=C/c2ccc(Cl)cc2)nc(NCc2ccccc2)n1	none
C=CC[N+]1(C)CC[C@]23c4c5ccc(O)c4O[C@H]2C(=O)CC[C@@]3(O)[C@H]1C5 (stereo partly drawn)	Sm TGR block 50.1µM (no result: Shiga inhibitor, LmPK inhibitor, Giardia FBPA inh, CHX counter)
C=CC[N+]1(C)CCC23c4c5ccc(O)c4O[C@H]2C(=O)CC[C@@]3(O)C1C5 (stereo partly drawn)	none (no result: Shiga inhibitor, LmPK inhibitor, Sm TGR block, Giardia FBPA inh, CHX counter)
CCOC(=O)C(=Cc1ccc(-n2cncn2)cc1)C(=O)OCC	Sm TGR block 16µM
Cc1ccc(O)c(NC(=O)c2ccccc2-c2ccccc2C(=O)O)c1	none (no result: Shiga inhibitor)
N#Cc1c(-c2ccc(Cl)cc2)ccn2nc(C3CCCCC3)nc12	CHX counter 42
CCOC(=O)CSc1ncnc2c1cnn2-c1ccc(Cl)cc1	none
Cc1ccc(CNC(=O)COc2ccc(C(=O)c3ccc(F)cc3)cc2)cc1	none
O=S1(=O)c2ccc(Br)cc2N2CCC[C@@H]2CN1Cc1ccccc1	none (no result: Shiga inhibitor, LmPK inhibitor, Sm TGR block, Giardia FBPA inh, CHX counter)
CC1=C(C(=O)N2CCOCC2)C(c2c(F)cccc2F)NC(=O)N1 (stereo not drawn)	none
COC(=O)c1ccccc1NC(=O)CSc1nc2ccsc2c(=O)n1CCC(C)C	none (no result: Shiga inhibitor, LmPK inhibitor, Giardia FBPA inh, CHX counter)
CNc1oc(-c2ccccc2Cl)nc1C#N	CHX counter 17
CCN(Cc1ccncc1)C(=O)c1cc(COc2ccc(F)cc2Cl)on1	none (no result: Giardia FBPA inh)
Cc1cc(Cl)c2oc(C(=O)N(C)C3CCOC3)c(C)c2c1 (stereo not drawn)	Shiga inhibitor 55, TbPYK inhibitor inconclusive, CHX counter 36
Cc1ccc2nc(NC(=O)COC(=O)c3ccco3)sc2c1	Shiga inhibitor 86.3, CHX counter 34.5 (no result: TbPYK inhibitor)
COc1ccc(NC(=S)NC(=O)c2ccccc2Cl)cc1	Shiga inhibitor 96.3, Sm TGR block inconclusive, CHX counter 38.2
CC(C)CNC(=S)NC(=O)c1ccccc1Cl	Shiga inhibitor 43.5, CHX counter 39.6
CCOC(=O)Cn1cnc2c(cnn2-c2ccc(Cl)cc2)c1=O	CHX counter 35.7
O=C(CSc1nnc(Nc2ccccc2)s1)NCC1CCCO1 (stereo not drawn)	none (no result: Shiga inhibitor, LmPK inhibitor, Giardia FBPA inh, CHX counter)
N#CC(Br)Br	Sm TGR block 50.1µM (no result: Shiga inhibitor, LmPK inhibitor, Giardia FBPA inh, CHX counter)
Oc1ccc(Br)cc1/C=N/N1CCN(Cc2ccccc2)CC1	none
COc1cc(N2C(=O)C=CC2=O)c(OC)cc1Cl	LmPK inhibitor 14µM, TbPYK inhibitor inconclusive, Sm TGR block 0.71µM, Giardia FBPA inh inconclusive
COc1ccc(C(=O)Nc2cc(-c3cccc(C)c3)nn2-c2ccccc2)cc1	none (no result: Shiga inhibitor, LmPK inhibitor, Giardia FBPA inh, CHX counter)
C/C(=N\NC(=O)c1csc(C)c1C)c1ccc(C)s1	Shiga inhibitor 37.9, CHX counter 38.2
